Experimental data taken from PubChem BioAssay.
Active and inactive are the calls of the source. Unless noted, no rule for the calls is given here.

Legend:
[1] = system: Wnt5a (protein binding on small-molecule microarray); assay: Wnt5a binders on small-molecule microarray, primary screen, biophysical, 635/667 nm fluorescence (AID 1142); details: 635 nm fluorescence, higher = more signal;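 also: fluorescence read at 667 nm with signal to noise per printed feature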
[2] = cell viability in Huh7 cells, primary screen, cytotoxicity control for HCV replication inhibitor project, CellTiter-Glo luminescence, basal, 48 h (AID 1143); details: Huh7 HCV replicon, higher = more signal, called active from +8 up or from −8 down;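 also: Huh7 hepatoma cells carrying a hepatitis C replication reporter with no stimulus; test concentration not given here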
[3] = P. aeruginosa biofilm formation inhibitors, primary screen, PAO1 strain, BacTiter-Glo luminescence, LB-PBS (AID 1144); details: 12 h, higher = more signal
[4] = CREB reporter modulators without forskolin, primary screen, cell-based, PC12, CRE-LacZ reporter, unstimulated (AID 1145); details: no forskolin, luminescence, 4.5 h, higher = more signal, called active from +8 up or from −8 down
[5] = CREB reporter modulators under forskolin, primary screen, cell-based, PC12, CRE-LacZ reporter, forskolin-stimulated (AID 1146); details: luminescence, 4.5 h, higher = more signal, called active from +8 up or from −8 down;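 also: PC12 cells with 6xCRE LacZ reporter stimulated by forskolin 10 µM; beta-galactosidase reporter signal reflecting CREB driven transcription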
[6] = biological target: Streptavidin (Streptomyces avidinii) (UniProt P22629); assay: streptavidin binders on small-molecule microarray, primary screen, artefact control for SMM compound annotation, biophysical, 635/667 nm fluorescence (AID 1147); details: streptavidin binding, higher = more signal;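 also: signal reflects streptavidin binding to arrayed compounds as a control protein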
Sequence of Streptavidin (Streptomyces avidinii) (P22629 whole entry, looked up): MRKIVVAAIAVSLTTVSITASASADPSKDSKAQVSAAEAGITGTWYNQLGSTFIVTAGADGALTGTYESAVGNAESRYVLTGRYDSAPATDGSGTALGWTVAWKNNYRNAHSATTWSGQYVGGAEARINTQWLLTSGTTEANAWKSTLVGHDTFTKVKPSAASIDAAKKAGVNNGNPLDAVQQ

[7] = small-molecule binders of probe aInhba, primary screen, biochemical, small-molecule microarray, 635/667 nm fluorescence (AID 1148); details: higher = more signal;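 also: score merges 667nm spot fluorescence with signal-to-noise for antibody binding to printed compounds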
Torsin-1A (Homo sapiens) [8] = biological target: Torsin-1A (Homo sapiens) (UniProt O14656); assay: torsin A binders from cell lysate, primary screen, small-molecule microarray, wild-type, 635/667 nm (AID 1149); details: COS7 hTOR1A-WT lysate, 635 nm fluorescence, higher = more signal
Sequence of Torsin-1A (Homo sapiens) (O14656 whole entry, looked up): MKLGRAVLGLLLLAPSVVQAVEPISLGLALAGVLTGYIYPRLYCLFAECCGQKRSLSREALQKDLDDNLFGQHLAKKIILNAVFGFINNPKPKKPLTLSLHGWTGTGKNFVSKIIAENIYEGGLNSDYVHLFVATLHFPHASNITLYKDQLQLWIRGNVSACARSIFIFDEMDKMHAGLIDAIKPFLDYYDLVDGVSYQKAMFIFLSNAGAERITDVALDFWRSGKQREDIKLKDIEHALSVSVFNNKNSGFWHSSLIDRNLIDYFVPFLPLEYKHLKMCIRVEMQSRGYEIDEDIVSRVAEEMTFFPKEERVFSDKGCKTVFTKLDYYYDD

Torsin-1A (Homo sapiens) [9] = biological target: Torsin-1A (Homo sapiens) (UniProt O14656); assay: small-molecule binders of mutant TOR1A in lysate, primary screen, cell lysate, small-molecule microarray, COS7 lysate, 635/667 nm fluorescence (AID 1150); details: COS7 hTOR1A mutant lysate, 635 nm fluorescence, higher = more signal;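 also: score pools 667 nm emission and signal to noise measuring lysate protein binding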
[10] = system: Sonic hedgehog protein (Shh); assay: small-molecule binders of Shh protein, primary screen, biochemical, small-molecule microarray, 635/667 nm fluorescence (AID 1151); details: small-molecule microarray binding, 635 nm fluorescence; higher = more signal;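 also: Shh protein binding to compounds spotted on small-molecule microarray slides; score combines spot fluorescence intensity with signal-to-noise across triplicate slides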

| SMILES | composite z-score [1] | z-score [2] | z-score [3] | z-score [4] | z-score [5] | composite z-score [6] | composite z-score [7] | composite z-score (Torsin-1A (Homo sapiens) [8]) | composite z-score (Torsin-1A (Homo sapiens) [9]) | composite z-score [10] |
| --- | --- | --- | --- | --- | --- | --- | --- | --- | --- | --- |
| CCCCC(=C=CC[C@H](O)c1ccccc1OCCO)C[C@H](O)COCc1ccccc1 | -0.0702 | -1.41 (inactive) | 1.44 (inactive) | 3.27 (inactive) | 0.571 (inactive) | 0.395 | -0.0523 | 1.08 | 0.259 | 0.0668 |
| C=C(/C(=C/C[C@@H](OC(=O)c1ccncc1)c1ccc(OCCO)cc1)c1cnc2ccccc2c1)C(C)C | 0.73 | -8.41 (active) | -0.56 (inactive) | 6.47 (inactive) | -0.209 (inactive) | 0.283 | 0.0108 | 1.55 | 0.815 | 2.11 |
| COc1ccc([Si](C)(C)[C@@H]2[C@@H](CCO)O[C@]3(C(=O)N(Cc4ccc(NC(C)=O)cc4)c4ccccc43)[C@H]2C)cc1 | 0.913 | -8.01 (active) | 0.525 (inactive) | 3.57 (inactive) | -2.33 (inactive) | 0.627 | 0.16 | 0.412 | 1.21 | 1.35 |
| CC(C)[C@H](NC(=O)OC(C)(C)C)[C@@H](O)CC(=O)OC(C)(C)C | -0.417 | -0.49 (inactive) | -0.896 (inactive) | 0.293 (inactive) | 0.337 (inactive) | -0.14 | -0.152 | -0.781 | -0.448 | -0.463 |
| CO[C@H]1COC(=O)[C@H](C)COC(=O)CC=C[C@@H](C)[C@H](OC)COC(=O)CC=C[C@@H]1C | 0.185 | -0.0182 (inactive) | -0.272 (inactive) | -0.474 (inactive) | 0.592 (inactive) | -0.436 | -0.128 | 1.03 | 0.666 | 1.55 |
| COc1ccc(-c2nc3c(c4c2C[C@H](C)OC4)CN(CCC(C)C)CC3)cc1 | -0.0798 | -0.333 (inactive) | -1.22 (inactive) | 7.06 (inactive) | -1.11 (inactive) | 0.141 | -0.0791 | -0.253 | 0.0824 | 1.32 |
| CCOC(=O)CCN1C(=O)[C@H]2[C@H]3[C@H](O)[C@H](O)CC(=NOC[C@@H](O)COCc4ccco4)[C@H]3CC[C@H]2C1=O | -0.0068 | -4.31 (inactive) | -0.284 (inactive) | 1.41 (inactive) | 0.749 (inactive) | 0.0794 | -0.0627 | 0.291 | 0.18 | 0.856 |
| CCN1C(=O)[C@H]2[C@H]3[C@H](O)C=CC(=O)[C@@H]3CC[C@H]2C1=O | 0.213 | 0.148 (inactive) | 0.465 (inactive) | 0.342 (inactive) | 0.069 (inactive) | 0.232 | -0.0759 | 0.0994 | 0.546 | 0.62 |
| CC(CCN1CCCCc2nc(C)c(C)cc21)=NOC(C)CN1CCCCc2nc(C)c(C)cc21 (stereo not given) | 0.183 | -2.16 (inactive) | 0.483 (inactive) | 0.187 (inactive) | 0.907 (inactive) | 1.1 | 0.0528 | 2.88 | 2.32 | 1.69 |
| COc1ccc(COC(=O)NN=C2C[C@@H](O)[C@@H](O)[C@@H]3[C@@H]4C(=O)N(Cc5ccc6c(c5)OCO6)C(=O)[C@@H]4CC[C@@H]23)cc1 | 0.0183 | -0.797 (inactive) | 0.786 (inactive) | 1.61 (inactive) | -0.41 (inactive) | 1.09 | 0.0028 | -1.15 | -0.686 | -1.07 |
| COCC(=C=CC[C@@H](O)c1ccccc1OCCO)CCO | 0.0554 | 0.0309 (inactive) | -0.118 (inactive) | 0.914 (inactive) | -0.732 (inactive) | -0.174 | -0.0074 | 0.635 | 0.518 | 0.156 |
| CC(C)[Si]1(C(C)C)O[C@@H](c2ccccc2)c2cc(C3CC3)nc(-c3ccccc3)c21 | -0.0654 | 0.414 (inactive) | -0.134 (inactive) | -0.258 (inactive) | -0.541 (inactive) | 0.0887 | -0.207 | -1 | -0.124 | 0.397 |
| NC(=O)NCC#Cc1ccc2c(c1)[C@]1(C(=O)N2)[C@H](c2ccc(O)cc2)N2[C@H](c3ccccc3)[C@H](c3ccccc3)OC(=O)[C@H]2[C@@H]1C(=O)N1CCCCCCC1 | 0.2 | -0.502 (inactive) | -0.75 (inactive) | -0.231 (inactive) | -0.674 (inactive) | 0.393 | 1.23 | -0.067 | 0.609 | 1.06 |
| C[C@H](c1ccccc1)N1C(=O)[C@H]2[C@@H]3C(=CC[C@H]2C1=O)C(=O)[C@H]1O[C@H]1[C@H]3O | -0.103 | -7.43 (inactive) | 1.16 (inactive) | 0.699 (inactive) | 4.29 (inactive) | 0.108 | -0.0474 | 0.25 | -0.0342 | 0.469 |
| O=C1C2C=CC(C(O)c3ccc([N+](=O)[O-])cc3)N(Nc3ccc([N+](=O)[O-])cc3)C2C(=O)N1c1ccccc1 (stereo not given) | 0.71 | 0.301 (inactive) | -0.328 (inactive) | -0.228 (inactive) | 0.554 (inactive) | 0.903 | 0.154 | 0.128 | 0.726 | -0.114 |
